# Screens: PubChem BioAssay, National Center for Advancing Translational Sciences (NCATS)
# The list is not random: actives were taken first. Their share in the collection is about 2.9%.
# HEK293 tox – cytotoxicity in counter-screen for GLP-1R inverse agonists. AID 624418. HEK293 cAMP-luciferase reporter cells, luminescence, 24 h. Potency, µM (highest dose often 38.3 µM), for the others: top-dose activity change, negative = inhibition, most hits filed as inhibitors. 0.13% of 410,000 active;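 note: loss of luciferase light is scored as toxicity; potency is the fitted concentration of half-maximal effect; % is set by controls: 0 for no effect and ±100 for the full control effect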
#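 Quantitative HTS format, 1536 wells, 200 cells/uL seeded. Compounds: 23 nL, 24 h, 37 °C. Detection: luciferase reagent, luminescence at 12 min RT; decreased signal taken as cytotoxic.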
# p53 reactivation – restores transcriptional activity of mutant p53 | Potency, µM (highest dose often 92.2 µM), for the others: at the top dose activity change, positive = activation, usual class: activators | AID 504706 | H1299 p53-A138V BP100-luciferase reporter, luminescence, 24 h | 0.063% of 320,000 active; note: potency is the fitted concentration of half-maximal effect; % of control where 0% means no effect; nearly all actives have a fitted effect of over 45% in size
#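 H1299 (p53-null), stable ts p53-A138V + BP100-Luc; 1000 cells/well, Opti-MEM/10% FBS; cpd 4 pt, 1:5; 24 h, 37 deg C, 5% CO2; detection reagent 10 min RT; luminescence.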
# GLP1R ag – activates the human GLP-1 receptor | P43220 | HEK293 GLP-1R CRE-luciferase, luminescence, 4-6 h; cells express a hypersensitive GLP-1R form | Potency, µM (titrated, usually from 45.6 µM), without a hit: at the highest dose activation, hits mostly activators | 0.007% of 380,000 active | AID 624172; note: potency is the fitted concentration of half-maximal effect; % of control where 0% means no effect
# Target sequence (P43220 whole entry, looked up): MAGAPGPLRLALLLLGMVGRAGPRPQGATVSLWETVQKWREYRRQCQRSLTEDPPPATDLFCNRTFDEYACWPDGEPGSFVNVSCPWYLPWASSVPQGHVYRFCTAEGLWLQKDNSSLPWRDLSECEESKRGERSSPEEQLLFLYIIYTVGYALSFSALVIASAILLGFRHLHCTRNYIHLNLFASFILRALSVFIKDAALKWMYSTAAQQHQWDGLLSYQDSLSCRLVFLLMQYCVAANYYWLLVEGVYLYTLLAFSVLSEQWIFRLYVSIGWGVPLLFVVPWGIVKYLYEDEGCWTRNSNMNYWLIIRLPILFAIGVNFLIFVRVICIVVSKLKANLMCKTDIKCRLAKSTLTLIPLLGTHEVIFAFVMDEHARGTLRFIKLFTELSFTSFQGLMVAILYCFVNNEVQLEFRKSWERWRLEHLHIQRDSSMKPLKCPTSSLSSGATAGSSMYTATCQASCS
# GLP-1R inv ag – inverse agonists of human GLP-1 receptor; Potency, µM (highest dose often 38.3 µM), inactives show top-dose activity change, negative = inhibition, most hits filed as inhibitors; HEK293 GLP-1R CRE-luciferase, luminescence, 24 h; GLP-1R form is constitutively active; P43220; 1.6% of 410,000 active; note: potency is the fitted concentration of half-maximal effect; % is set by controls: 0 for no effect and ±100 for the full control effect; nearly all actives have a fitted effect of over 55% in size
#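 HEK293 cells stably co-expressing constitutively active GLP-1R and a cAMP-responsive luciferase reporter were seeded in DMEM with 10% Nu serum, given compounds after 12 h, and incubated 24 h at 37 deg C. Luminescence was then read.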
# LDHA block – inhibitors of human lactate dehydrogenase A; AID 1347041; activity change, % (values are at about 110 or 230 µM); purified LDHA, NADH/diaphorase-resazurin fluorescence; stronger effect = lower value; 0.15% of 480,000 active; in the data active = activity change below about -30%; inconclusive = mostly about -25% to -30%;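 note: plate controls were DMSO wells for no effect and wells without enzyme for full effect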
#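 Remaining NADH was detected by diaphorase (0.133 mg/mL) converting 37 µM resazurin to fluorescent resorufin, read at 0 and 20 minutes. The preceding 5-minute room-temperature reaction used 2 nM LDHA, 0.2 mM sodium pyruvate and 0.06 mM NADH at pH 7.4.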
# ClpP mod – qHTS Assay for Activators of ClpP; 1.9% of 340,000 active; Potency, µM (series often up to 57.5 µM), inactives show top-dose activity change, negative = active; purified B. subtilis ClpP, FRET peptide cleavage, 20 min; AID 651965, 2013; active = well fitted falling curve with a large enough effect; inconclusive = small, poorly fitted or top-dose-only effect; inactive = no such curve, though single readings can be large or run the other way; note: potency is the fitted concentration of half-maximal effect; the source files actives as falling curves though it sought activators and does not explain the sign; nearly all actives have a fitted effect of over 65% in size
# Target sequence (P80244 whole entry, looked up): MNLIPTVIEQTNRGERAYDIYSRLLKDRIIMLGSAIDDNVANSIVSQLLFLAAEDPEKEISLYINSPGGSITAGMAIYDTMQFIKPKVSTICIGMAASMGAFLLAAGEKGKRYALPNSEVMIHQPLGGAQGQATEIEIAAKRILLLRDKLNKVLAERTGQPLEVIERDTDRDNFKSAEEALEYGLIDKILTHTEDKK
#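 Purified B. subtilis ClpP, 10 microg/mL final in Tris/HCl pH8 with KCl, BSA, glycerol and Tween-20, cleaved an Abz/nitrotyrosine-quenched decapeptide. Fluorescence (ex 320, em 430) was read at 0 and 20 min at room temperature. Delta was normalized to 5.8 microM ADEP and DMSO/no-enzyme controls.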
# * marks the source's active call; other numbers are inactive results; i = inactive; ? = inconclusive; · = not tested or not shown; [ ] = dose if it differs, or a comment. Unless noted, calls come from the whole dose curve; as a rule, active = well fitted curve in the direction sought with a large enough effect; inconclusive = small, poorly fitted or top-dose-only effect, or another doubt; inactive = no such curve, though single readings can be large; an effect the other way counts as inactive or inconclusive.
SMILES,HEK293 tox,p53 reactivation,GLP1R ag,GLP-1R inv ag,LDHA block,ClpP mod
Cc1nn(Cc2ccccc2)c(C)c1C(=O)OCC(=O)NCc1ccco1,-11%,-1%,0%,1%,-2,0%
CN1C2CCC1CC(OC(=O)c1cc(Cl)cc(Cl)c1)C2 (stereo not drawn),-9%,-2%,-3%,?,-4,1%
Cc1ccccc1C(=O)Oc1cccc(Nc2ncnc3ccccc23)c1,-25%,·,-16%,11µM*,-1,?
O=C(N/N=C/c1c(O)n(C2CC2)c(=S)[nH]c1=O)c1ccccc1O,-4%,6.3µM*,0%,-16%,-7,-3%
CCOC(=O)C1(CCOc2ccccc2)CCN(Cc2ccccc2OC)CC1,-20%,-7%,6%,8.9µM*,-12,1%
COc1ccccc1NC(=S)NC1CC2CCC1C2 (stereo not drawn),?,2%,-6%,?,-11,-2%
O=c1c2ccccc2nc(-c2ccccc2)n1-c1cccc(O)c1,-12%,-1%,-1%,1µM*,-3,·
CC(C)CNC(=O)c1c(N)n(Cc2ccco2)c2nc3ccccc3nc12,304%,-4%,5%,?,1,22µM*
O=C(COc1ccc(Cl)cc1Cl)Nc1ccc(CN2CCCCC2)cc1,-1%,0%,8%,?,-7,·
O=c1c2ccccc2nc(-c2ccccc2)n1-c1ccncc1,13%,-2%,12%,0%,0,-3%
CC(C)C(=O)N1CCC(CN=Cc2c(O)n(C3CCCCC3)c(=O)n(C3CCCCC3)c2=O)CC1,-2%,-21%,-1%,2.8µM*,4,-2%
Cc1ccc(OCC(=O)N2CCN(Cc3cccnc3)CC2)cc1,2%,4%,15%,8%,-32*,1%
C[C@@H]1CN([C@H](C)CO)C(=O)c2cc(NC(=O)Nc3ccc(C(F)(F)F)cc3)ccc2O[C@H]1CN(C)S(=O)(=O)c1cccs1,?,0%,-4%,?,-3,-8%
CNC(=O)Oc1ccc(-c2cn3cc(C)ccc3n2)cc1,-7%,28%,-55%,?,-3,13µM*
C=C1C(=O)OC2CC(C)C3C=CC(=O)C3(C)C(O)C12 (stereo not drawn),-65%,·,-34%,?,-1,1%
CCOC(=O)C1(c2ccccc2)CCN(CC(=O)Nc2ccc(C)cc2)CC1,-10%,-3%,15%,8.9µM*,-2,0%
CC(C)(C)c1ccc(C(=O)C2CCCN(C3CCC3)C2)cc1 (stereo not drawn),-9%,7%,26%,10µM*,-9,·
O=C(NC(O)C(Cl)(Cl)Cl)NC(O)C(Cl)(Cl)Cl (stereo not drawn),·,·,12%,·,0,·
S=P(c1ccccc1)(c1ccccc1)c1c[nH]c2ccccc12,·,·,·,·,-4,·
O=c1c2cc(NC(=S)NCCCN3CCC(Cc4ccccc4)CC3)ccc2nc2n1CCCCC2,?,-3%,10%,2.2µM*,-1,3%
COc1ccc(CN2CCN(C(=O)COc3ccc4ccccc4c3)CC2)c(OC)c1,-4%,-15%,-1%,10µM*,-9,-3%
Cn1c(CSCc2ccc(Cl)c(Cl)c2)n[nH]c1=S,?,-7%,1%,?,-9,-3%
CCN(CC)S(=O)(=O)c1ccc(C)c(NCC(=O)Nc2ccc(C#N)c(Cl)c2)c1,-26%,9%,2%,5.6µM*,5,-1%
CC12CCC(O)CC1CCC1C2CCC2(C)C(C3=CC(=O)OC3)CCC12O (stereo not drawn),?,·,-30%,1.1µM*,-3,1%
COC(=O)[C@@H]1N=C(c2ccc(OC)cc2)O[C@]12C(=O)N(Cc1ccccc1)c1ccccc12,-2%,·,-1%,?,1,-3%
SMILES,HEK293 tox,p53 reactivation,GLP1R ag,GLP-1R inv ag,LDHA block,ClpP mod
CCN1CCN(c2ncc(C(=O)Nc3cc(Cl)ccc3OC)c3ccccc23)CC1,?,?,2%,1.8µM*,-2,-3%
CCCNC(=O)c1c(N)n(Cc2ccco2)c2nc3ccccc3nc12,432%,-7%,14%,0%,15,28µM*
COc1ccccc1CCNCc1ccc(OC)c(OC)c1OC,1%,-5%,-4%,-2%,-18,0%
COc1ccc(-n2c(=S)[nH]c3c(sc(=S)n3-c3ccccc3)c2=O)c(OC)c1,-1%[0.307 µM],3%,-1%,-11%[0.307 µM],-7,11µM*
C[C@]12CC[C@@H](O)CC1=CCC1C2CC[C@@]2(C)C1CC[C@@H]2N (stereo partly drawn),-14%,3%,8%,11µM*,-4,·
CCCCc1nc2ccccc2c(=O)n1-c1ccc(O)cc1,-8%,-13%,27%,2.2µM*,0,0%
O=C1CC(c2ccccc2)CC(O)=C1C=NCCN1CCN(C(=O)Cc2ccccc2)CC1 (stereo not drawn),-17%,0%,-11%,0%,-4,1%
Cc1nc2ccccc2c(=O)n1-c1ccccn1,21%,-14%,-2%,17%,-2,-2%
CC(=O)N1CCN(CC(=O)Nc2ccc(C#N)c(Cl)c2)CC1,-6%,2%,-4%,21%,-6,-1%
O=C1CC=C2C3CC4N(CCC45c4ccccc4N1C25)CC3=CCO (stereo not drawn),1%,·,-3%,1%,2,-5%
O=C(COc1ccc(Cl)cc1)N(c1ccccc1Cl)C1CN2CCC1CC2 (stereo not drawn),?,0%,1%,2.5µM*,-2,-3%
C[C@]12CC[C@H](O)C[C@H]1CC[C@@H]1[C@@H]2C[C@@H](O)[C@]2(C)[C@@H](C3=CC(=O)OC3)CC[C@]12O,3%,-9%,-11%,?,-2,-2%
CC12C=CC(=O)C=C1CCC1C2C(=O)CC2(C)C(=O)CCC12 (stereo not drawn),20%,·,2%,16%,-3,-2%
C=CCn1c(O)c(C(C)=NCCCN(C)C)c(=O)[nH]c1=O,7%,0%,-3%,-3%,-4,14µM*
Nc1c(C(=O)Nc2ccc(OC(F)(F)F)cc2)sc2nc3c(cc12)N1CCC3CC1,2%,·,·,?,-1,4%
[2H]c1c([2H])c([2H])c(-c2nc(N3CCCCCC3)sc2C(=O)c2ccccc2)c([2H])c1[2H],15%,9%,-1%,2µM*,1,-2%
